HSF1 inh: HSF1 inhibition. NIH3T3-HGL HSE-luciferase, MG132-induced, luminescence 8 h; hits give low values. activity change, negative = inhibition, % at 7.5 µM (by protocol). 0.77% of 300,000 active;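 active = more than half of replicate wells show activity change below -50%, luminescence cut by over half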;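 also: luciferase reports HSF-1 transcriptional activity via heat shock element; 0% = median of DMSO wells and -100% = zero luminescence signal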
p-CIP stab down: compounds decreasing mouse p/CIP protein stability; decrease of EGFP signal, % at 10 µM; 0.01% of 290,000 active; F442A p/CIP-EGFP cells, EGFP fluorescence, 16 h; AID 1984;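 active = EGFP signal decrease of at least 30% at 10 µM or well 3 SD below plate mean, unless failing retest; inactive = the rest, including hits failing retest or dose response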
Target sequence (Q05BA5 1-1403): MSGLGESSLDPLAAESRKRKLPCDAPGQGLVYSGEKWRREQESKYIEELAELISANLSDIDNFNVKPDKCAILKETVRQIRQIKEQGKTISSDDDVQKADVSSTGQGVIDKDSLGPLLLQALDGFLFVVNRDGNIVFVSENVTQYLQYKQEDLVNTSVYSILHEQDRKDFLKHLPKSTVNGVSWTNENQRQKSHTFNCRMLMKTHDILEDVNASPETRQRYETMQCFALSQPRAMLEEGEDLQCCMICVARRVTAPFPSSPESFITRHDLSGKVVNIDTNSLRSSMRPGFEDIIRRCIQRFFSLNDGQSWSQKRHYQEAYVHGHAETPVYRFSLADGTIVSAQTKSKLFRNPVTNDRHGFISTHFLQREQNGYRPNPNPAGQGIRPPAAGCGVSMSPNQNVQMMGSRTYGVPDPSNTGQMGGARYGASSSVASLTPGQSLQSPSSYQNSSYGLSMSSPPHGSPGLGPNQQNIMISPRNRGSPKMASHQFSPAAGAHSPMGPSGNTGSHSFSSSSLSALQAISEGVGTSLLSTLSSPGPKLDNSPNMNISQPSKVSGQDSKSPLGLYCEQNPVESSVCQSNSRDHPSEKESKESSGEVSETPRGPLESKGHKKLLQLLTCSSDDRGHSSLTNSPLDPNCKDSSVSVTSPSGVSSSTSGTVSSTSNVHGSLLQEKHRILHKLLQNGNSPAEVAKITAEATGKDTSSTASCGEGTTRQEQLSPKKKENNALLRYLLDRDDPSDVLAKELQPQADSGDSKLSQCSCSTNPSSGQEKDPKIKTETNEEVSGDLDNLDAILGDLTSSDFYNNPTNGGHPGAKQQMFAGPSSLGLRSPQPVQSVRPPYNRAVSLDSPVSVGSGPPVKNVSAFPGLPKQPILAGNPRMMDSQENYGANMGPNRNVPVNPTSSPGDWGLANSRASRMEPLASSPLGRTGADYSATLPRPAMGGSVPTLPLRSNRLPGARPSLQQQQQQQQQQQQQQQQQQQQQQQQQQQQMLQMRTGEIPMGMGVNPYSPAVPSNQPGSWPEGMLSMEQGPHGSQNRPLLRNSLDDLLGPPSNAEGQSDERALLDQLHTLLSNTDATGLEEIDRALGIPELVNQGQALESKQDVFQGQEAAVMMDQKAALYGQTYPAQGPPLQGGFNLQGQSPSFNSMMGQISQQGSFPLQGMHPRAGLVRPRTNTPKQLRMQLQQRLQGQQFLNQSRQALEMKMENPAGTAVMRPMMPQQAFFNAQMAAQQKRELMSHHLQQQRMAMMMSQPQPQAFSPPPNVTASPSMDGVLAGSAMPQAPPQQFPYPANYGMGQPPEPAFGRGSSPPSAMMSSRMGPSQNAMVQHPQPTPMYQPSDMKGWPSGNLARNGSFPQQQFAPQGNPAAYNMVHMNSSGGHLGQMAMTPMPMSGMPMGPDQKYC
HSF1 activator: increases HSF-1 driven luciferase reporter signal. AID 504408. NIH3T3-HGL HSF-1 luciferase reporter, MG132, 8 h; 100% = twice DMSO control signal. activation, % at 9 µM. 1.7% of 300,000 active;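 active = mean replicate activation of at least 50% with a set share of replicates each reaching 50%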;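 also: 0% = median of the neutral control wells and 100% = twice that signal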
Hsp70 act: Hsp70 transcriptional activation, primary screen; HeLa Hsp70 promoter luciferase reporter, luminescence; scaled: vehicle 0, proteasome-inhibitor control 100%; activation, % at 10 µM; 0.04% of 200,000 active; AID 1203;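 active = activation above the mean across all tested compounds plus 3 SD, cutoff set per campaign, cut at about 5.5% in these data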;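 also: 100% = MG132 at 30 µM as the positive control and 0% = DMSO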
NALP1 yeast inh: blocks the NALP1 inflammasome reconstituted in yeast. S. cerevisiae NALP1/ASC/caspase-1 growth, X-gal OD620, 72 h. inhibition, % at 10 µM. 0.61% of 280,000 active. AID 2071; in the data active = inhibition mostly above about 24%, no sharp cut-off; inactive = mostly below about 32%
HSP90 refold inh: inhibitors of HSP90 luciferase refolding in rabbit reticulocyte lysate; luciferase refolding luminescence, 3 h; inhibition, % at 5.6 µM; 0.91% of 290,000 active; AID 1789;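 active = inhibition above the screen-wide mean plus 3 SD, computed separately per campaign, cut at about 16% in these data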;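 also: 0% = DMSO wells and 100% = 60 µM geldanamycin wells; inhibitors lower the luminescence because luciferase stays unfolded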
* = called active by the depositor; . = not tested or not shown. Rows were chosen to be rich in hits. Some 3.8% of all compounds tested hit in one or more screens of this group.

SMILES | HSF1 inh | p-CIP stab down | HSF1 activator | Hsp70 act | NALP1 yeast inh | HSP90 refold inh
NC(=O)c1[nH]cnc1N | -11 | 2 | -17 | . | 6 | 0
Cc1cccc(C)c1NC(=O)CN(C)C(=O)c1ccc2nc[nH]c2c1 | -9 | . | -12 | . | . | .
Cc1cc(C)cc(OC(=O)CS(=O)c2ccc(C(F)(F)F)cc2[N+](=O)[O-])c1 (configuration not stated) | 125 | -3 | 171* | 0 | 12 | -2
Cc1cc(C)c(C)c(S(=O)(=O)NC2CCCCC2)c1C | 1 | -10 | -1 | . | 3 | -5
O=C(NC1CCSc2ccccc21)c1ccccc1Cl (configuration not stated) | 40 | -1 | 68* | . | 25 | 1
CC(=O)c1ccc(OCc2cc(C(=O)N(C)C(C)c3nccs3)no2)cc1 (configuration not stated) | 47 | 2 | 85* | . | 9 | 5
Cc1nc(NC(=S)NC(=O)c2ccccc2)sc1C | 15 | 1 | 22 | . | 17 | -3
Cc1ccc2oc(=O)c(/C=C(\O)C(C)(C)C)nc2c1 | -1 | 6 | 20 | 0 | -1 | 1
NNC(=O)c1ccc(COc2ccc3ccccc3c2)o1 | 17 | -2 | 49 | . | -16 | 3
COc1ccc(C(=O)/C=C/c2ccc(OC)c(CN3CCOCC3)c2)cc1 | 34 | -3 | 34 | 0 | 50 | 10
COc1ccc(C(=O)NC(=S)Nc2ccc(CN3CCOCC3)cc2)cc1Cl | -11 | -13 | -12 | . | -3 | 0
Nc1nc(CSc2ncn(-c3ccccc3)n2)cs1 | -86* | 5 | -88 | 0 | 10 | 0
Cc1nn(CC(=O)NCC(C)c2ccccc2)c(=O)c2cccn12 (configuration not stated) | -9 | -7 | -4 | . | 5 | 2
Cc1ccc2cc(NC(=O)c3cccc(F)c3)ccc2n1 | 43 | -16 | 36 | . | . | 5
COc1cccc(Nc2ccc(C(=O)O)cc2N)c1 | -66* | -3 | -69 | . | 17 | 11
Cc1cccc(/N=C/c2nc(-c3ccccc3Br)oc2O)n1 | 45 | -8 | 91* | 0 | 21 | 1
CCc1cc(C)cc(OCCNC(=O)c2cncc(Br)c2)c1 | -62* | -20 | -72 | 0 | 11 | 3
CCCCOc1ccc2c(c1)C(=O)c1cc(O)ccc1-2 | 39 | 2 | 64* | 0 | 2 | -4
Cc1noc(NS(=O)(=O)c2ccc(NC(=O)CC(C)C)cc2)c1C | 1 | -8 | 16 | . | 38* | -4
Cc1ccc(C(=O)Cc2cc3ccccc3oc2=O)c(C)c1 | 59 | -28 | 85* | . | 14 | 7
CC(C)(C)NC(=O)COC(=O)c1ccccc1Nc1ccc(SC(F)F)cc1 | 67 | -1 | 98* | 0 | 32 | -4
COc1cccc(C(=O)NCC(=O)N/N=C/c2ccc3c(c2)OCO3)c1 | 0 | -1 | -3 | . | -18 | -6
O=[N+]([O-])c1ccccc1-c1cc(-c2cc(Cl)ccc2O)n[nH]1 | 33 | 12 | 21 | 0 | 14 | 1
CCN(CCCNC(=O)CCCCn1c(=O)[nH]c2ccccc2c1=O)c1ccccc1 | 55 | -4 | 74* | 0 | -10 | 8
Cc1ccc(N2C(=O)C3CC(c4ccccc4)=C4C5C=CC(C6C(=O)N(c7ccc(C)cc7)C(=O)C56)C4C3C2=O)cc1 (configuration not stated) | 6 | -7 | 12 | 0 | 26 | 0
SMILES | HSF1 inh | p-CIP stab down | HSF1 activator | Hsp70 act | NALP1 yeast inh | HSP90 refold inh
CCOC(=O)c1ccc2nc(NC(=O)c3cccs3)sc2c1 | 21 | -3 | 40 | 0 | -2 | 1
c1ccc2c(c1)nc(N1CCCCC1)c1ccccc12 | -5 | -23 | 11 | . | 39* | 4
O=C(CCl)NC(Cc1ccccc1)c1ccccc1 (configuration not stated) | -85* | 5 | -88 | 0 | 20 | -1
Fc1ccc(CNCc2ccccc2Cl)cc1 | -53* | -25 | -61 | 0 | -6 | 4
CCOC(=O)Cn1c(CN2CCN(c3cccc(Cl)c3)CC2)nc2c1c(=O)[nH]c(=O)n2C | -55* | -4 | -65 | 0 | -44 | 0
CN(C)c1nc(NCc2ccccc2)nc(SCC(=O)Nc2ccccc2)n1 | 2 | -10 | 13 | 0 | 10 | 0
CCOC(=O)C1=C(CN2CCN(C(=O)c3ccco3)CC2)NC(=O)NC1c1ccccc1 (configuration not stated) | -2 | 4 | 11 | . | 23 | 5
CCOCCCNC(=O)c1ccc(/C=C2\Oc3ccccc3N(C)C2=O)cc1 | 1 | 0 | 1 | . | 1 | -1
O=C(Cc1ccsc1)Nc1ccc(S(=O)(=O)C(F)F)cc1 | -64* | 23 | -71 | 0 | 6 | -2
Cn1c(CNC(=O)CNC(=O)Cc2ccc(F)cc2)cc(=O)n(C)c1=O | 2 | -4 | 13 | . | 12 | -3
COc1ccccc1OCCCc1c(C)n[nH]c1C | 0 | -11 | -4 | 0 | 43* | 0
COc1ccc(N/C=C2\C(=O)CCc3c2oc2cc(Cl)c(O)c(Cl)c32)cc1 | 41 | -6 | 62* | . | 11 | 4
COc1ccc(S(=O)(=O)/N=C2\C=C(Nc3ccc(O)cc3)C(=O)c3ccccc32)cc1 | -94* | 24 | -95 | . | 2 | 96*
COc1ccc(NC(=O)CS(=O)CC(=O)Nc2ccc(-n3cnnn3)c(C)c2)cc1 (configuration not stated) | -6 | 10 | 9 | . | 7 | 1
CC(C)(C)C(=O)N1CCN(c2ccc(NC(=O)c3ccc([N+](=O)[O-])o3)cc2)CC1 | 1 | -21 | -5 | . | 3 | 5
O=C(CSc1nc2ncccc2[nH]1)c1ccc(F)cc1 | 10 | -11 | -4 | 0 | 15 | 5
O=C(Nc1cccc(NC(=O)c2ccccc2Cl)c1)c1ccc([N+](=O)[O-])o1 | 55 | -21 | 97* | . | 18 | 1
Cc1ccc(NC(=O)COC(=O)/C=C/c2ccc(Br)o2)cc1S(=O)(=O)N(C)C | 56 | -4 | 81* | 0 | 3 | -1
CCc1cc(=O)oc2cc(OC(C)=O)cc(OC(C)=O)c12 | -13 | -11 | -9 | 0 | 27* | 3
C=CCn1c(=NC(=O)C2CCCCC2)sc2cc(NC(C)=O)ccc21 | -6 | 9 | -6 | 0 | 22 | 1
S=c1[nH]nc(-c2cnccn2)n1-c1ccccc1 | -67* | -11 | -75 | 0 | 9 | 6
COc1cc(C(O)P(=O)(OC2CCCCC2)c2ccc(N(C)C)cc2)cc(OC)c1OC (configuration not stated) | 28 | -10 | 57* | 0 | 2 | 0
O=C(NN=C1CCCCCCC1)c1ccc(F)cc1 | -3 | -3 | 23 | 0 | 17 | -6
Oc1ccc(Cl)cc1/C=C/c1ccc2cccc(O)c2n1 | 29 | -8 | 58* | 0 | 1 | 0
Cc1ccc2nc(-c3ccccc3)cc(C(=O)NNC(=O)c3csc(N4CCOCC4)n3)c2c1 | 3 | . | -3 | . | . | .
